Data reported in the supplement of paper PMC3616981.
± gives the standard deviation of the averaged measurements.

Compound: CC(C)c1cccc(C(C)C)c1N1C(=O)c2ccc(O)cc2C1=O
Assay: BioMAP readout fold decrease vs vehicle (vehicle/treated); higher = stronger decrease of the readout vs vehicle (values <1 mean increase)
Description: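 BioSeek BioMAP human primary cell (co-)culture systems (3C, 4H, LPS, SAg, BE3C, CASM3C, hDFCGF, KF3CT) treated with 5HPP-33 at 1.48, 4.44, 13.3 and 40 µM. Read-outs are protein levels by ELISA, proliferation and SRB total protein. Duplicate rows per assay are averaged as replicates. Tested in ToxCast Phase II for this study; exposure time not stated.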
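Also: Co-cultures of keratinocytes, bronchial epithelial and smooth muscle cells, fibroblasts, HUVECs and PBMCs under stimuli like LPS, TNF-α, IFN-γ, IL-1β, TGF-β or EGF, SRB reflecting cytotoxicity.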

Target	BioMAP readout fold decrease (1.48 µM)	BioMAP readout fold decrease (4.44 µM)	BioMAP readout fold decrease (13.3 µM)	BioMAP readout fold decrease (40 µM)
hDFCGF_MMP1	0.956 ± 0.05	0.93304 ± 0.00091	0.85 ± 0.0086	1.09 ± 0.13
3C_Eselectin	1.04 ± 0.051	1.056 ± 0.0015	0.99 ± 0.023	1.39 ± 0.034
CASM3C_Thrombomodulin	0.989 ± 0.031	0.942 ± 0.049	0.956 ± 0.031	1.23 ± 0.078
